Assay results as given in PubChem BioAssay AID2435 (The Scripps Research Institute Molecular Screening Center, 2010).
The whole screen tested about 320,000 compounds, of which about 1,000 (0.31%) were called active.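 Rule for the calls: active = activation above the mean of all tested compounds plus 3 SD, cutoff set per screening run (cut at about 20% in these data); inactive = the rest.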 The list comes from a sample in which actives are over-represented; it also holds similar structures and randomly drawn compounds.

What follows are compounds tested against Oxytocin receptor (Homo sapiens) (UniProt P30559) (assay: oxytocin receptor activation by calcium flux – fluorescence, CHO-OTR cells, Fluo-8 calcium, primary screen (AID 2435;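 note: peak over basal fluorescence ratio from a 100 s FLIPR kinetic read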)). Conditions: Fluo-8 calcium fluorescence, at 3 µM, active compounds read high, normalized: DMSO 0%, oxytocin 100%.
Chain of Oxytocin receptor (Homo sapiens) (P30559 whole entry, looked up): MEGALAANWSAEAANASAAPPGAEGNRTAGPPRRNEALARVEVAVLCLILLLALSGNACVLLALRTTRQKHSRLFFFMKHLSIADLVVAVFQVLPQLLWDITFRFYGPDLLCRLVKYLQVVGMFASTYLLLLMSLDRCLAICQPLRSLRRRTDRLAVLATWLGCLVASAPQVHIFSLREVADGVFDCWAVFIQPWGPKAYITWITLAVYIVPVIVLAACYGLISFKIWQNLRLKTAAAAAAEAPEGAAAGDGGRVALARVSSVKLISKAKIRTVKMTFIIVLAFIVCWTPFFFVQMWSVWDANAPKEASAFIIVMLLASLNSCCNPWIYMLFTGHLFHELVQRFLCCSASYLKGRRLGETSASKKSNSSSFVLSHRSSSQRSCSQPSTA

Row | SMILES | activation
1 | Cc1ccc(-c2nn(-c3ccccc3)cc2/C=N/NC(=O)c2ccc3c(c2)OCO3)cc1 | -1.39% (inactive)
2 | COCCn1c(=O)[nH]c(=O)c2cc(C(=O)c3cc(OC)ccc3O)cnc21 | -0.31% (inactive)
3 | COc1ccc(/C=C2\SC(=S)N(CCCC(=O)NC3CCCC3)C2=O)cc1OC | -1.19% (inactive)
4 | O=C(NCc1ccncc1)C(=O)NCC1OCCN1S(=O)(=O)c1ccc(Br)cc1 (configuration not stated) | 0.38% (inactive)
5 | O=C(CSc1nc2ncccc2[nH]1)Nc1ccc2c(c1)OCCO2 | -2.32% (inactive)
6 | COCCCNC(=S)NC(=O)c1ccccc1 | 0.86% (inactive)
7 | CC1CCc2[nH]c3ccc(C(=O)N(C)CC(=O)Nc4cccc(F)c4)cc3c2C1 (configuration not stated) | 2.82% (inactive)
8 | Cc1nc(C(=O)Nc2ccc(Cl)cc2)sc1C1(C)CC(c2ccccc2)=NO1 (configuration not stated) | 0.47% (inactive)
9 | COc1ccc(NS(=O)(=O)c2ccc(NC(=S)NC(=O)CC(C)C)cc2)cc1 | 22.5% (active)
10 | O=C(C1CCCO1)N(Cc1ccccc1)c1ccccc1 (configuration not stated) | -1.09% (inactive)
11 | Cc1cc2nc3c(=O)n(Cc4ccccc4)c(=O)[nH]c3nc2cc1N | 52.9% (active)
12 | CCc1nn(CCCC(=O)NC(C)c2ccccc2)c(=O)c2cc3occc3n12 (configuration not stated) | -0.99% (inactive)
13 | S=C(NCC1COc2ccccc2O1)Nc1ccc(Br)cc1 (configuration not stated) | 6.93% (inactive)
14 | Cc1cccc(OCC(=O)NC(=S)Nc2ccccc2N2CCOCC2)c1 | -0.15% (inactive)
15 | CNC(=O)c1csc(Cc2c(Cl)sc3ccc(Cl)cc23)n1 | -2.05% (inactive)
16 | O=C(Nc1ccc(O)cc1)c1ccc(NC(=O)c2ccco2)cc1 | 1.38% (inactive)
17 | CN(C)c1ccc(/C=C2\NC(=S)N(Cc3ccccc3)C2=O)cc1 | 51.8% (active)
18 | CC1=CC=CC2=N/C(=N\S(=O)(=O)c3ccc(F)cc3F)c3ccccc3CN12 | -2.27% (inactive)
19 | O=C(CSc1nc2[nH]ncc2c(=O)[nH]1)Nc1ccc(F)cc1 | 0.71% (inactive)
20 | FC(F)(F)c1cc(-c2ccco2)nc(NCc2ccc(Cl)cc2)n1 | 0.65% (inactive)
21 | Fc1ccc(NC(=S)N2CCc3[nH]c4ccccc4c3C2)cc1 | 4.05% (inactive)
22 | COc1ccc(S(=O)(=O)NCCc2c[nH]c3ccccc23)cc1OC | 4.77% (inactive)
23 | CN(C)CCCN(C(=O)c1ccc(S(=O)(=O)N2CCCc3ccccc32)cc1)c1nc2ccc(F)cc2s1 | 15.5% (inactive)

Row | SMILES | activation
24 | Cc1nn(C)cc1C(=O)c1ccccc1 | -1.25% (inactive)
25 | O=C(NNC(=S)NC(=O)c1cn(-c2ccccc2)nc1-c1ccccc1)c1ccncc1 | 21.2% (active)
26 | CN(C)S(=O)(=O)c1ccc(NC(=O)N2CCOCC2)cc1 | -0.79% (inactive)
27 | CC(=O)Nc1ccccc1Sc1ccc2c3c(cccc13)C(=O)N(c1ccc(C)cc1)C2=O | -0.75% (inactive)
28 | CCC(C(=O)OCC(=O)Nc1ccc(C(=O)Nc2ccc(OC)cc2)cc1)c1ccccc1 (configuration not stated) | 5.16% (inactive)
29 | Cc1ccc(S(=O)(=O)N2CCN(C(=O)N3CCOCC3)CC2)c(C)c1 | 0.27% (inactive)
30 | COc1ccc(CNC(=O)CCC(=O)Nc2nnc(C(C)C)s2)cc1 | -0.01% (inactive)
31 | CCCN(CC(=O)Nc1ccccc1OC)C(=O)CCC(=O)c1ccc(F)cc1 | -2.01% (inactive)
32 | CCOC(=O)C1=C(NC(=S)NC(=O)c2ccccc2)c2ccccc2CC1(C)C | 25.1% (active)
33 | CCOC(=O)/C=c1\s/c(=C\c2ccc(C#N)cc2)c(=O)n1CC(=O)Nc1cccc(C)c1C | 0.18% (inactive)
34 | COc1ccc(C(=O)NC(=S)NNC(=O)CCc2ccccc2)cc1 | 46% (active)
35 | Cc1ccc2oc(=O)c3cnn(CC(=O)N(Cc4ccco4)C4CCCCC4)c3c2c1 | -1.36% (inactive)
36 | COc1ccc(C(C#N)N2N=C(C)CC2(C)C)cc1 (configuration not stated) | 0.73% (inactive)
37 | CCOC(=O)CN(C)S(=O)(=O)c1ccc(-c2cc(C(=O)OC)sc2C(F)(F)F)cc1 | 1.32% (inactive)
38 | Cc1ccc(CNC(=O)c2cccc3c2C(=O)c2ccc(N4CCC(C)CC4)cc2S3(=O)=O)cc1 | 40.5% (active)
39 | CC(O)CNCCOc1cccc(Oc2ccccc2)c1 (configuration not stated) | 2.15% (inactive)
40 | CCc1ccc(-c2nn(-c3ccccc3)cc2CSC(=N)N)cc1 | 24.2% (active)
41 | CC(=O)c1ccc(NC(=S)NC(=O)CC(C)C)cc1 | -2.1% (inactive)
42 | COc1ccc(NS(=O)(=O)c2ccc(Oc3c(C#N)cccc3C#N)cc2)cc1 | 21.2% (active)
43 | COc1ccc(NS(=O)(=O)c2ccc(NC(=O)c3ccc(N(C)S(C)(=O)=O)cc3)cc2)cc1 | 2.34% (inactive)
44 | Cc1ccc(C(=O)NC(=S)Nc2ccccc2C)cc1 | -1.72% (inactive)
45 | CCOc1cc(/C=C(\C#N)c2nc(-c3cccs3)c(NC(C)=O)s2)ccc1O | 23.4% (active)
46 | O=C(c1ccco1)N1CCN(C(=O)C2CC(c3ccc(Cl)c(Cl)c3)=NO2)CC1 (configuration not stated) | 5.71% (inactive)

Row | SMILES | activation
47 | Cc1c(CCOC(=O)CC23CC4CC(CC(C)(C4)C2)C3)sc[n+]1Cc1ccc([N+](=O)[O-])cc1 | -1.22% (inactive)
48 | N#C/C(=C/c1ccc(N2CCCCC2)o1)C(=O)NCCc1c[nH]c2ccccc12 | 27.2% (active)
49 | COc1cc(OC)cc(C(=O)N[C@H](C(=O)OCC(=O)NC(C)c2ccccc2)C(C)C)c1 (some centres not stated) | 76.7% (active)
50 | CCCCCCCCCCCCC(NC(C)=O)(C(=O)OCC)C(=O)OCC | 1.74% (inactive)
51 | N#CC1(NC(=O)COC(=O)CCN=C2NS(=O)(=O)c3ccccc32)CCCCC1 | 0.35% (inactive)
52 | COc1ccc(N2CCN(C(=O)[C@@H](NC(=O)c3cc(OC)cc(OC)c3)C(C)C)CC2)cc1 | -0.71% (inactive)
53 | CC(=O)Nc1ccc(S(=O)(=O)N(C)c2ccc(OCC(=O)OCC(=O)N3CCCCC3)cc2)cc1 | 0.24% (inactive)
54 | Cc1ccccc1N1CC(C(=O)Nc2ccc(S(=O)(=O)N3CCCC3)cc2)CC1=O (configuration not stated) | 1.72% (inactive)
55 | C=CCN(C(=O)Nc1ccc2oc(C)nc2c1)c1ccccc1 | -0.77% (inactive)
56 | Cc1nc(CC(=O)NNS(=O)(=O)c2ccc(F)c(Cl)c2)cs1 | -0.41% (inactive)
57 | Nc1ccc2nc3c(=O)[nH]c(=S)[nH]c3nc2c1 | 35.4% (active)
58 | CCc1ccc(-c2nn(-c3ccccc3C)cc2C(=O)N2CCN(C3CCS(=O)(=O)C3)CC2)cc1 (configuration not stated) | 2.09% (inactive)
59 | O=C(CCc1ccccc1)Nc1ncc([N+](=O)[O-])s1 | 12.4% (inactive)
60 | C#CCOCCOCCOCCNc1nc(N2CCN(C(=O)C([C@@H](C)CC)n3cc(C(N)COC(=O)C(F)(F)F)nn3)CC2)nc(N2CCN(C(=O)[C@H](Cc3ccc(O)cc3)n3cc(C(N)[C@H](C)CC)nn3)CC2)n1 (some centres not stated) | 0.32% (inactive)
61 | CCc1noc(C)c1C(=O)NNC(=O)c1ccc(F)cc1 | 0.43% (inactive)
62 | C=CCSc1nc(N)cc(=O)[nH]1 | 0.06% (inactive)
63 | CCOC(=O)N/N=C1\CC(C)S(=O)(=O)c2ccc(Cl)cc21 (configuration not stated) | -2.06% (inactive)
64 | O=C(/C=C(O)/C=C/c1ccc(O)cc1)/C=C/c1ccc(O)cc1 | 99.9% (active)
65 | CCn1cc(CCC(=O)NCc2ccc(F)cc2)c2ccccc21 | -1.14% (inactive)
66 | C=CCN1C(=NC(=O)COc2ccccc2)SC2CS(=O)(=O)CC21 (configuration not stated) | 1.7% (inactive)
67 | COc1ccc(C(=O)NC2CCN(C(=S)NCCc3ccccc3)CC2)cc1 | -0.97% (inactive)
68 | CCc1ccc2c(c1)C1(NN=C(c3ccccc3)S1)C(=O)N2 (configuration not stated) | -1.26% (inactive)
69 | COc1ccc(N2CCC(N3CCN(C)C(CCO)C3)CC2)cc1 (configuration not stated) | -0.23% (inactive)

Row | SMILES | activation
70 | CCCc1nc2c(c(=O)c3ccccc3n2C)c(=O)n1C1CCCCCC1 | 52.1% (active)
71 | Nc1ncnc2c1ncn2[C@@H]1O[C@H](CNCc2cccn2-c2nccs2)[C@@H](O)[C@H]1O | -0.14% (inactive)
72 | COc1ccc(C2C=C(c3ccc(Br)cc3)Nc3nc(NS(C)(=O)=O)nn32)cc1 (configuration not stated) | 20.5% (active)
73 | CN1C(=O)c2cccc3c(N)ccc(c23)C1=O | 84.9% (active)
74 | O=C(c1cccnc1)N1CCN(S(=O)(=O)c2cccs2)CC1 | 0.18% (inactive)
75 | O=C(CN1C(=O)NC2(CCCCC2)C1=O)NCCc1c[nH]c2ccccc12 | 0.26% (inactive)
76 | COC(=O)Cc1cc(=O)oc2c(C)c(O)ccc12 | 3.75% (inactive)
77 | CCOC(=O)N1CCN(C(=O)C2CC(c3ccc(F)cc3)=NO2)CC1 (configuration not stated) | 0.22% (inactive)
78 | Cc1ccc(C(=O)NNC(=O)C(C)Oc2ccc3ccccc3c2)o1 (configuration not stated) | 1.07% (inactive)
79 | COc1ccc(CCC(=O)c2ccc(OC)cc2)cc1 | -2.31% (inactive)
80 | O=C(CCCN1CCc2[nH]c3ccc(F)cc3c2C1)c1ccc(F)cc1 | 24.7% (active)
81 | CSc1nnc(SCc2nc3sc(C(=O)O)c(C)c3c(=O)[nH]2)s1 | 6.08% (inactive)
82 | CCOc1cc(/C=C2/C(=N)N3OC(C)=CC3=NC2=O)ccc1OC | -0.04% (inactive)
83 | Cc1cccc(OCCC(=O)Nc2cc(S(=O)(=O)N3CCCCC3)ccc2N2CCOCC2)c1 | -0.97% (inactive)
84 | Cc1ccc(S(=O)(=O)N2CCN(C(=O)Cc3sc(C)nc3-c3ccc(F)cc3)CC2)c(C)c1 | -2.3% (inactive)
85 | COC(=O)CSc1nc2ccccc2c(=O)n1Cc1ccccc1 | -1.02% (inactive)
86 | CCOc1ccc(N(C(=O)c2snc(C(N)=O)c2N)C(C(=O)NCC2CCCO2)c2c[nH]c3ccccc23)cc1 (configuration not stated) | 1.87% (inactive)
87 | Cc1cccc(NC(=S)NCCc2ccc(Cl)cc2)c1C | -1.48% (inactive)
88 | CC1(C)Oc2ccc3ccc(=O)oc3c2/C(=N/O)C1=O | -0.3% (inactive)
89 | C=CCSc1nc2c(c(=O)[nH]c(=O)n2C)n1Cc1ccccc1 | -0.23% (inactive)
90 | NC(=O)C1=C[C@H](c2csc3ccccc23)C[C@H](OCc2ccc(CO)cc2)O1 | 25.9% (active)
91 | COC(=O)Cc1ccc(NC(=S)NCc2ccc(Cl)cc2)cc1 | 7.5% (inactive)
92 | Cc1cc2nc3n(c2cc1C)CC1CC(C(=O)NCCC(C)C)N(C)C31 (configuration not stated) | 0.52% (inactive)
